# Tested on: VDR:RXRa (NR concentration 270 nM, RXRa partner concentration 90 nM)
# Test: PBM binding z-score (relative to random genomic background probes); higher = stronger binding; sequences stand for … in GC…GCGATTGACAGCGTAGAATGAAGG
# Procedure: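 Protein-binding microarray (Agilent 4x180K custom design, double-stranded 60-nt probes: 5' GC cap, 34-nt variable region, 24-nt constant primer region; full probe sequence given). Purified or IVT nuclear receptor:RXRα heterodimers (3:1 NR:RXRα, mostly 270:90 nM) or homodimers were incubated for 1 h in PBS with 2% milk and no ligand, then detected with Alexa488 antibodies. Fluorescence from o1-orientation probes (~5 replicates averaged) was converted to z-scores against 500 random hg19 background probes. Variable regions are seed direct-repeat (DR0–DR5) sites, all their single-nucleotide variants and half-site ablations.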
row,Sequence,PBM binding z-score
1,GCTATTTGGTCAGTAAAAGGTCACACACCGGTCG,4.32
2,CAAACTAGGTCAAACGTCAAAGTCGAGCCAACCA,2.41
3,GCTAGTTGGTCAGTAAAAGGTAACACACCGGTCG,0.0911
4,CATACAGGGTCAACTAGGCCAGAGTAGGGACGGC,5.1
5,CCTTACGGGTCACTGACAGGTTATAGAATTTGGA,3.69
6,ATATGTAGGTTAGCTGGTGTCATTCAGACTAGGC,1.4
7,CGAACTAGGTCAAGGACAATGAATCTCCGCACGC,1.49
8,ATCTCAAGGTAACAAGTTCAGTGAAAGAGAGGAC,2.8
9,CAAACTAGGTCACAGAGGTGAAAGTCCGTGCGTA,5.99
10,TCTCCTAGGTCAACGATGGTCAGCTAATCTGCTA,2.39
11,GCATATAGGTAATACAAGATGAAAGTCCGATTGT,-0.0142
12,CGTACAGGGTCAGCTAGGCCAGAGTAGGGACGGC,3.78
13,TCATATAGGTAAATGCTAGGTTAAAGTCCGATCT,1.33
14,CTACCAATGTGAACAAGGTCGTTGATTACTATTC,3.77
15,ACTTACGGGTCAACGAGATTATAGCACGCGTATA,5
16,TCATAAAGGTAAAGGTGAAAGTCGAACGATATGA,0.948
17,AATACAGGGTCATCGGAGGCCAGAGTACGCACAG,5.88
18,CCTTACGAGTCACGAGGTTATAGCACGACGAGCG,1.7
19,CCAGATAGGTGAGAAGGTAACTCAGCCTCGATTA,0.254
20,CCGACTGGGGCATAAGGTGACCATAAGCCAGCCC,-0.42

row,Sequence,PBM binding z-score
1,CGTCCAAGGTCAGCAGGTAAGTGAAAGCGACGTG,2.55
2,ACTCGGAGGACAAAGGTTAGAGCTACGCCAGTGA,0.555
3,CCTACTGGGTCAAGGTCATTGATCAGTCAAAGCA,4.84
4,AGAATGAGGTTATACGTAGATCAGGGACGAAAGT,1.46
5,ATCTCTATGTAAGACTCAGTTCAGTGAAGAACGC,0.971
6,CCTTACGGGTCACTGACAGATTATAGCATTTGGA,3.13
7,TCTTGTAGATCATTAGAGGTTAAGAAAGTGCGCT,2.09
8,GAAACAGGGTCAGCTAGAGGCCAGAGTATGGAAA,3.64
9,CTTGCTAGGTCATGGTCAGCTAATCTACAGTATG,1.59
10,AGAATGAGGTTATCAAAGATCAGGGAAACGCTTG,1.12
11,TCTAGTTGGTCACGGAGGTCTCACACGACGGGTA,1.65
12,ACAGACAGGTGAGTGAAGCTAACTCAGCTGGACG,-0.513
13,CATGCTAGGTCATGGTCAGCTAATCTACAGTATG,1.79
14,TCTATTAGTGGATTAGGGCAACCGAAACAGCGGA,0.547
15,AGAATAAGGTTATACGTAGATCAGGGAAGAAAGT,1.04
16,ATCGCTAGGTAAAGATAGTTCAGTGAATGCAAAT,0.0952
17,CCTGCTAGGTCATTGTCAGCTAATCTACAGTATG,1.66
18,GGAATGAGGGCAAGTTGATAGCAGAGTTTGATGG,1.18
19,TCTGCTAGGTCAACGATGGTCGGCTAATCTGCTA,1.42
20,ATACCAAGGTGATCGTGAGGTCGTCGATACTAAC,2.72

# From the supplement of paper PMC6555819
